# Values joined by “and” are separate entries in the source; they are usually repeats but may differ in a detail not shown here. Identical values can stand only once. Compounds without any hit were thinned out: in the full panel of roughly 83,000, 20% have a hit.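 Cell lines were cultured in 96-well plates, exposed to a single compound concentration, and assessed for percent growth 48 hours later.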 Active and inactive are the calls of the source. Rule for the calls: active = growth percent below 10; inactive = the rest.
# Tests used:
# Experiment in all cases: NCI-60 one-dose screen, 48 h (100 = growth as untreated, 0 = no growth, -100 = all killed)
# SW-620 colon = test system: SW-620 colon
# MCF7 breast = test system: MCF7 breast
# HCT-116 colon = test system: HCT-116 colon
# HCC-2998 colon = test system: HCC-2998 colon
structure (smiles),measurement,setting,value
Cc1ccc(C(=O)OC(C(=O)O)C(OC(=O)c2ccc(C)cc2)C(=O)O)cc1 (stereo not given) (tested in a mixture with another compound),growth,SW-620 colon; 10 µM unless noted,53.4% (inactive)
same,growth,MCF7 breast; 10 µM,14.3% (inactive)
same,growth,HCT-116 colon; 10 µM unless noted,22.1% (inactive)
same,growth,HCC-2998 colon; 10 µM unless noted,73% (inactive)
S=C(SSC(=S)N1CCCCC1)N1CCCCC1,growth,SW-620 colon; 10 µM,95.3% (inactive)
same,growth,SW-620 colon; 100 µM,-55.7% (active)
same,growth,MCF7 breast; 10 µM,80.1% (inactive)
same,growth,MCF7 breast; 100 µM,-46.8% (active)
same,growth,HCT-116 colon; 10 µM,85.3% (inactive)
same,growth,HCT-116 colon; 100 µM,-76.4% (active)
same,growth,HCC-2998 colon; 10 µM,109% (inactive)
same,growth,HCC-2998 colon; 100 µM,22.3% (inactive)
CC[C@@]1(O)C[C@H](OC2CC(N(C)C)C(O)C(C)O2)c2c(O)c3c(c(O)c2[C@H]1OC1CC(N(C)C)C(O)C(C)O1)C(=O)c1cccc(O)c1C3=O (stereo not given in full),growth,SW-620 colon; 10 µM unless noted,-0.489% (active)
same,growth,MCF7 breast; 10 µM,-8.26% (active)
same,growth,HCT-116 colon; 10 µM unless noted,-3.79% (active)
same,growth,HCC-2998 colon; 10 µM unless noted,-83.6% (active)
Oc1cccc2cccnc12,growth,SW-620 colon; 10 µM unless noted,48.2% (inactive) and 100% (inactive) and 103% (inactive)
same,growth,MCF7 breast; 10 µM,1.86% (active) and 103% (inactive) and 104% (inactive)
same,growth,HCT-116 colon; 10 µM unless noted,47.6% (inactive) and 108% (inactive) and 113% (inactive)
same,growth,HCC-2998 colon; 10 µM unless noted,100% (inactive) and 103% (inactive) and 123% (inactive)

# Source: PubChem BioAssay (NCI)
